Laboratory results as given in PubChem BioAssay AID602409 (Sanford-Burnham Center for Chemical Genomics, 2012).
This is one part of the list. Activity calls are given as the source filed them.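 The calls were made as follows: active = mean inhibition over four retests above 40%; inactive = the rest.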

target: C-X-C chemokine receptor type 6 (Homo sapiens) (UniProt O00574); experiment: CXCR6 beta-arrestin signal inhibition by hits – cell-based, single concentration, luminescence, confirmation (AID 602409); conditions: CHO-K1 CXCR6 PathHunter beta-arrestin, at 20 µM, stronger effect = higher value;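 also: receptor stimulated with 10 nM CXCL16 agonist; beta-galactosidase fragment complementation upon beta-arrestin recruitment to receptor; plate controls were CXCL16 plus DMSO for no effect and DMSO without CXCL16 for full effect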
Sequence (O00574 whole entry, looked up, the tested form may be a part): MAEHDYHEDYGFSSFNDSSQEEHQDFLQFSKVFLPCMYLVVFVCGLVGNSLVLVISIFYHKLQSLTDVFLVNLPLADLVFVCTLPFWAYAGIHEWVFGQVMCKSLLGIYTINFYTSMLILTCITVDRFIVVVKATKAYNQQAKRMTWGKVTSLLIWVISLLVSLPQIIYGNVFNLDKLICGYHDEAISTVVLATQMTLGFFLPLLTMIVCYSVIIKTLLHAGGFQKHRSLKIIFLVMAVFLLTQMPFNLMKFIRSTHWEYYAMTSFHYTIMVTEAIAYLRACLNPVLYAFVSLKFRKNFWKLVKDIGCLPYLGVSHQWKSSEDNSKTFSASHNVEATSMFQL

inhibition, active:
C/C(=N\NC(=O)Cc1ccc(Cl)cc1)c1ccccn1 104%
O=C1C=CC(=O)N1c1ccc(N2CCCCC2)cc1 63.5%
O=C(Nc1ccccc1Cl)/C(Cl)=C(\Cl)S(=O)c1ccccc1 (centres undefined) 81%
O=[N+]([O-])/C=C/c1ccc2c(ccn2Cc2ccccc2)c1 76.2%
O=C(CSc1cccc2cccnc12)N/N=C/c1cccnc1 67.2%
CCN(CC)CCn1c(N)c(S(=O)(=O)c2ccccc2)c2nc3ccccc3nc21 55%
COc1cccc2sc(N(CCCN(C)C)C(=O)CCS(=O)(=O)c3ccccc3)nc12 81%
COc1ccc(-c2csc(Cc3nc(O)cs3)n2)cc1 77%
COC(=O)/C=C\C(=O)Nc1cccc([N+](=O)[O-])c1 45.6%
CC(=O)/C(=N\Nc1ccc(Cl)cc1Cl)Sc1cccc2cccnc12 81%
CC(C)N=C1CCCC1C(=S)SSC(=S)C1CCCC1=NC(C)C (centres undefined) 94.9%
Cc1cc(C)nc(S/C=C/C(=O)c2ccccc2)n1 41.5%
Cc1ccc(-n2[nH]c(C)c(/C=N/N3C(=O)c4cccc5cccc(c45)C3=O)c2=O)cc1 60.2%

inhibition, inactive:
O=C(C1CC(=O)N(C2CCCCC2)C1)N1CCN(c2ccccc2)CC1 (centres undefined) 3.17%
COCCCNC(=S)NC(=O)c1ccc([N+](=O)[O-])cc1 19.8%
O=C(Nc1ccccc1)c1nnsc1S(=O)(=O)c1ccc(Cl)cc1 19.7%
Cc1c(C(=O)NCCN(C)C)oc2ccc(S(=O)(=O)N3CCCC3)cc12 10.1%
CC(=O)Nc1cc(-c2ccc(N3CCN(C)CC3)cc2)cn2c(-c3ccc(F)cc3)cnc12 31.3%
Cc1cc(C(=O)NCCCc2ccccc2)no1 9.46%
CCCCCCCCCCOC(=O)Cn1c(COc2cccc(OC)c2)[n+](C)c2ccccc21 4%
CCOCCCN1C(=O)C2C(C(=O)Nc3ccc(OCC)cc3)C3C=CC2(O3)C1C(=O)NC1CCCCC1 (centres undefined) -4.97%
CCCCCCCCCCOC(=O)C[N+](C)(C)CC1CCCCC1O (centres undefined) 14.4%
CCCCNC(=S)N/N=C1\CCCCc2ccccc21 24.7%
CCC(=O)OCCNc1nc(-c2ccccc2)nc2ccccc12 11.6%
